Screen size: about 5,500 compounds; about 2,000 (36%) were called active. Not shown: some 18% with an inconclusive outcome. Rule as the data show it: active = normalized growth mostly below about 0.91 (no sharp cut-off); inconclusive = no clear call, values can overlap the other calls; inactive = mostly above about 0.92. The list shows a part of the results.
Assay: chemical genetic growth profiling, strain panel (AID 1159580);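 also: tested at 20 µM; growth read once vehicle control cultures reached saturation at 30 °C; 1 = growth at the plate median or of vehicle wells; lower values mean less growth of the strain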
Details: S. cerevisiae deletion strains, growth OD
[1] = locus YHR030C, strain SLT2, active compounds read low
[2] = locus YHR079C, strain IRE1, active compounds read low
[3] = locus YJL095W, strain BCK1, active compounds read low
[4] = locus YJR066W, strain TOR1, active compounds read low
[5] = locus YLR113W, strain HOG1, active compounds read low
[6] = locus YNL183C, strain NPR1, active compounds read low
[7] = locus YOR231W, strain MKK1, active compounds read low
[8] = locus YPL256C, strain CLN2, active compounds read low
[9] = locus YAL040C, strain CLN3, active compounds read low
[10] = locus YER002W, strain NOP16, active compounds read low
[11] = locus YGR229C, strain SMI1, active compounds read low
[12] = locus YMR263W, strain SAP30, active compounds read low
[13] = locus YNL128W, strain TEP1, active compounds read low
[14] = locus YNL153C, strain GIM3, active compounds read low
[15] = locus YNL175C, strain NOP13, active compounds read low
[16] = locus YNL197C, strain WHI3, active compounds read low
[17] = locus YNL224C, strain SQS1, active compounds read low
[18] = locus YOR083W, strain WHI5 (second series), active compounds read low
[19] = locus YCL061C, strain MRC1 (second series), active compounds read low
[20] = locus YDR363W, strain ESC2, active compounds read low
[21] = locus YMR307W, strain GAS1, active compounds read low
[22] = locus YPL055C, strain LGE1, active compounds read low
[23] = locus YPL241C, strain CIN2, active compounds read low

Measured: normalized growth

O=C1OC2(c3ccc(O)cc3Oc3cc(O)ccc32)c2ccccc21
inactive: locus YAL021C, strain ccr4, active compounds read low 1.02 | locus YAL026C, strain drs2, active compounds read low 0.997 | locus YAL030W, strain snc1, active compounds read low 1.01 | locus YBL061C, strain skt5, active compounds read low 1.01 | locus YBR009C, strain hhf1, active compounds read low 0.995 | locus YBR023C, strain chs3, active compounds read low 1.02 | locus YBR171W, strain sec66, active compounds read low 1.04 | locus YBR231C, strain swc5, active compounds read low 1 | locus YBR279W, strain paf1, active compounds read low 1.01 | locus YCL011C, strain gbp2, active compounds read low 1.02 | locus YCL016C, strain dcc1, active compounds read low 1 | locus YCL069W, strain vba3, active compounds read low 1.02 | locus YCR088W, strain abp1, active compounds read low 1.03 | locus YDL005C, strain med2, active compounds read low 1.02 | locus YDL040C, strain nat1, active compounds read low 1.01 | locus YDR001C, strain nth1, active compounds read low 1.03 | locus YDR069C, strain doa4, active compounds read low 1.01 | locus YDR137W, strain rgp1, active compounds read low 0.994 | locus YDR159W, strain sac3, active compounds read low 0.986 | locus YDR195W, strain ref2 1.03 | locus YDR297W, strain sur2, active compounds read low 1.02 | locus YDR334W, strain swr1, active compounds read low 0.989 | locus YDR335W, strain msn5, active compounds read low 1.01 | locus YDR392W, strain spt3, active compounds read low 0.976 | locus YEL003W, strain gim4, active compounds read low 1.01 | locus YEL037C, strain rad23, active compounds read low 1.01 | locus YEL061C, strain CIN8 (second series), active compounds read low 1.01 | locus YER015W, strain faa2, active compounds read low 1.01 | locus YER016W, strain bim1, active compounds read low 0.994 | locus YER111C, strain swi4, active compounds read low 1.01 | locus YER155C, strain BEM2 (second series), active compounds read low 1.02 | locus YFR010W, strain ubp6, active compounds read low 1.02 | locus YGL167C, strain pmr1, active compounds read low 1.02 | locus YGL173C, strain kem1, active compounds read low 1.01 | locus YGL227W, strain vid30, active compounds read low 1.02 | locus YGL240W, strain doc1, active compounds read low 0.973 | locus YGL253W, strain hxk2, active compounds read low 1.02 | locus YHR013C, strain ard1, active compounds read low 1.04 | locus YHR027C, strain rpn1, active compounds read low 1.01 | [1] 0.978 | [2] 0.974 | locus YHR142W, strain chs7, active compounds read low 1.04 | locus YJL092W, strain hpr5, active compounds read low 1.02 | locus YJL095W, strain BCK1 (second series), active compounds read low 1.01 | [3] 1.02 | locus YJL115W, strain asf1, active compounds read low 1.01 | locus YJL129C, strain trk1, active compounds read low 1.04 | locus YJL154C, strain vps35, active compounds read low 1.02 | locus YJL164C, strain tpk1, active compounds read low 1 | locus YJL166W, strain qcr8, active compounds read low 1 | [4] 0.938 | locus YKL160W, strain elf1, active compounds read low 1.02 | locus YKR026C, strain gcn3, active compounds read low 1.02 | locus YKR091W, strain srl3, active compounds read low 1.02 | locus YLL001W, strain dnm1, active compounds read low 0.997 | locus YLL026W, active compounds read low 0.999 | locus YLL041C, strain sdh2, active compounds read low 1.01 | locus YLR027C, strain aat2, active compounds read low 1.01 | [5] 0.98 | locus YLR221C, strain rsa3, active compounds read low 0.999 | locus YLR258W, strain gsy2, active compounds read low 1.01 | locus YLR262C, strain YPT6 (second series), active compounds read low 1 | locus YLR320W, strain mms22, active compounds read low 1 | locus YLR342W, strain FKS1, active compounds read low 0.992 | locus YLR357W, strain rsc2, active compounds read low 1.01 | locus YLR370C, strain arc18, active compounds read low 1.01 | locus YLR384C, strain iki3, active compounds read low 1.02 | locus YML120C, strain ndi1, active compounds read low 1.04 | locus YMR058W, strain fet3, active compounds read low 1.01 | locus YMR125W, strain sto1, active compounds read low 1.02 | locus YMR129W, active compounds read low 1.02 | locus YMR205C, strain PFK2, active compounds read low 1.02 | locus YMR231W, strain pep5, active compounds read low 1.02 | locus YNL071W, strain lat1, active compounds read low 1.01 | [6] 0.951 | locus YNL209W, strain ssb2, active compounds read low 1.02 | locus YNL248C, strain rpa49, active compounds read low 1 | locus YNL322C, strain KRE1 (second series), active compounds read low 0.99 | locus YNR049C, strain mso1, active compounds read low 1.02 | locus YOR001W, strain rrp6, active compounds read low 1.01 | locus YOR070C, strain gyp1, active compounds read low 1.01 | locus YOR080W, strain dia2, active compounds read low 1.02 | locus YOR083W, strain WHI5, active compounds read low 0.98 | locus YOR106W, strain vam3, active compounds read low 1.02 | [7] 0.971 | locus YOR265W, strain rbl2, active compounds read low 1.01 | locus YOR270C, strain vph1, active compounds read low 0.991 | locus YOR290C, strain snf2, active compounds read low 1 | locus YPL051W, strain arl3, active compounds read low 0.997 | locus YPL078C, strain atp4, active compounds read low 0.992 | locus YPL106C, strain sse1, active compounds read low 0.987 | locus YPL240C, strain hsp82, active compounds read low 1.01 | [8] 0.99

NC(N)=NCCC[C@H](N)C(=O)O
inactive: [9] 1.09 | [10] 1.01 | locus YGR078C, strain PAC10, active compounds read low 0.987 | [11] 0.98 | [12] 1.01 | [13] 0.986 | [14] 1.01 | [15] 0.981 | [16] 0.989 | [17] 0.999 | locus YNL322C, strain KRE1, active compounds read low 0.984 | [18] 0.975

CCCCC#Cc1nc(N)c2ncn([C@@H]3O[C@H](C(=O)NCC)[C@@H](O)[C@H]3O)c2n1
inactive: [9] 0.949 | [19] 0.996 | [20] 1 | [10] 1 | [12] 0.996 | [21] 1.01 | [14] 1.19 | [15] 0.98 | [16] 0.982 | [17] 1.01 | [18] 0.982 | [22] 0.991 | [23] 0.994

COc1nc(C)nc(Cl)c1NC1=NCCN1
inactive: locus YAL013W, strain DEP1, active compounds read low 1.01 | [9] 0.999 | [19] 0.999 | locus YDR150W, strain NUM1, active compounds read low 0.996 | [20] 1.01 | [10] 0.987 | [11] 1.01 | locus YJR075W, strain HOC1, active compounds read low 0.99 | [12] 0.998 | [21] 1.01 | [13] 1.01 | [15] 1 | [16] 1 | [17] 1.01 | [18] 1.01 | [22] 0.998 | [23] 0.997

Cc1c(C(=S)Nc2ccccc2)sc2ccccc12
active: [1] 0.809
inactive: locus YAR019C, strain CDC15, active compounds read low 0.943 | locus YBL105C, strain PKC1, active compounds read low 0.958 | locus YBR135W, strain CKS1, active compounds read low 0.935 | locus YBR136W, strain MEC1, active compounds read low 0.947 | locus YBR160W, strain CDC28, active compounds read low 0.948 | locus YDL017W, strain CDC7, active compounds read low 0.964 | locus YDL028C, strain MPS1, active compounds read low 0.953 | locus YDL101C, strain DUN1, active compounds read low 0.961 | locus YDL108W, strain KIN28, active compounds read low 0.946 | locus YDL132W, strain cdc53, active compounds read low 0.967 | locus YDL214C, strain PRR2, active compounds read low 0.881 | locus YDR052C, strain DBF4, active compounds read low 0.959 | locus YDR054C, strain cdc34, active compounds read low 0.938 | locus YDR226W, strain ADK1, active compounds read low 0.941 | locus YDR477W, strain SNF1, active compounds read low 0.887 | locus YER123W, strain YCK3, active compounds read low 0.882 | locus YER133W, strain GLC7, active compounds read low 0.865 | locus YFL009W, strain cdc4, active compounds read low 0.943 | locus YFL029C, strain CAK1, active compounds read low 0.941 | locus YFR003C, strain YPI1, active compounds read low 0.949 | locus YFR019W, strain FAB1, active compounds read low 0.948 | locus YFR028C, strain CDC14, active compounds read low 0.969 | locus YGR040W, strain KSS1, active compounds read low 0.867 | locus YGR052W, strain FMP48, active compounds read low 0.968 | locus YGR092W, strain DBF2, active compounds read low 0.728 | [2] 0.816 | locus YHR082C, strain KSP1, active compounds read low 0.863 | locus YHR205W, strain SCH9, active compounds read low 0.861 | locus YIL147C, strain SLN1, active compounds read low 0.951 | [3] 0.886 | locus YJL128C, strain PBS2, active compounds read low 0.95 | locus YJL157C, strain FAR1, active compounds read low 0.863 | locus YJR016C, strain ILV3, active compounds read low 0.946 | locus YJR066W, strain TOR1 (second series), active compounds read low 0.818 | [4] 0.899 | locus YKL048C, strain ELM1, active compounds read low 0.933 | locus YKL067W, strain YNK1, active compounds read low 0.884 | locus YKL101W, strain HSL1, active compounds read low 0.917 | locus YKL193C, strain SDS22, active compounds read low 0.94 | locus YKL203C, strain TOR2, active compounds read low 0.925 | [5] 0.915 | locus YLR133W, strain CKI1, active compounds read low 0.888 | locus YLR403W, strain SFP1, active compounds read low 0.81 | locus YML070W, strain DAK1, active compounds read low 0.865 | locus YMR001C, strain CDC5, active compounds read low 0.938 | locus YMR205C, strain PFK2 (second series), active compounds read low 0.879 | locus YMR277W, strain FCP1, active compounds read low 0.939 | locus YNL006W, strain LST8, active compounds read low 0.951 | locus YNL020C, strain ARK1, active compounds read low 0.875 | locus YNL161W, strain CBK1, active compounds read low 0.954 | [6] 0.863 | locus YNL207W, strain RIO2, active compounds read low 0.946 | locus YNL222W, strain SSU72, active compounds read low 0.941 | locus YNL307C, strain MCK1 (second series), active compounds read low 0.842 | locus YOL078W, strain AVO1, active compounds read low 0.934 | locus YOL136C, strain PFK27, active compounds read low 0.859 | locus YOR061W, strain CKA2, active compounds read low 0.854 | locus YOR119C, strain RIO1, active compounds read low 0.965 | [7] 0.879 | locus YOR329C, strain SCD5, active compounds read low 0.958 | locus YPL031C, strain PHO85, active compounds read low 0.862 | locus YPL153C, strain RAD53, active compounds read low 0.847 | locus YPL204W, strain HRR25, active compounds read low 0.828 | locus YPL209C, strain IPL1, active compounds read low 0.95 | [8] 0.899 | locus YPR025C, strain CCL1, active compounds read low 0.945 | locus YPR106W, strain ISR1, active compounds read low 0.951 | locus YPR111W, strain DBF20, active compounds read low 0.99 | strain NNK1, active compounds read low 0.949 | strain TSCII, active compounds read low 0.941
